Assay results as given in the supplement of paper PMC3334620.
Whole data set: some 33,000 sequences, median “E-score (-0.5 to 0.5)” near -0.056, cut for the highest 2% near 0.38. Shown is part of a subset that was picked to be rich in the highest values.

What follows are sequences tested against Stb4 (UniProt P50104) (assay: PBM E-score (8-mer binding enrichment) (E-score (-0.5 to 0.5)); higher = stronger / more preferred TF binding). Conditions: protein concentration: 200 nM; construct: GST-DNA-binding domain.
Method: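 Universal 'all 10-mer' protein binding microarrays (Agilent AMADID 015681) probed with GST-tagged S. cerevisiae TFs (full-length or DBD) made by in vitro transcription/translation (PURExpress), about 100-200 nM. Bound TF was detected with fluorescent anti-GST. Each ungapped 8-mer (which stands for itself and its reverse complement) is scored by the PBM enrichment score (E-score), a modified Wilcoxon-Mann-Whitney statistic from -0.5 to +0.5, computed with the Universal PBM Analysis Suite. Scale: above 0.35 generally sequence-specific binding.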

Chain of UniProt P50104 (P50104 whole entry, the tested form may be a part): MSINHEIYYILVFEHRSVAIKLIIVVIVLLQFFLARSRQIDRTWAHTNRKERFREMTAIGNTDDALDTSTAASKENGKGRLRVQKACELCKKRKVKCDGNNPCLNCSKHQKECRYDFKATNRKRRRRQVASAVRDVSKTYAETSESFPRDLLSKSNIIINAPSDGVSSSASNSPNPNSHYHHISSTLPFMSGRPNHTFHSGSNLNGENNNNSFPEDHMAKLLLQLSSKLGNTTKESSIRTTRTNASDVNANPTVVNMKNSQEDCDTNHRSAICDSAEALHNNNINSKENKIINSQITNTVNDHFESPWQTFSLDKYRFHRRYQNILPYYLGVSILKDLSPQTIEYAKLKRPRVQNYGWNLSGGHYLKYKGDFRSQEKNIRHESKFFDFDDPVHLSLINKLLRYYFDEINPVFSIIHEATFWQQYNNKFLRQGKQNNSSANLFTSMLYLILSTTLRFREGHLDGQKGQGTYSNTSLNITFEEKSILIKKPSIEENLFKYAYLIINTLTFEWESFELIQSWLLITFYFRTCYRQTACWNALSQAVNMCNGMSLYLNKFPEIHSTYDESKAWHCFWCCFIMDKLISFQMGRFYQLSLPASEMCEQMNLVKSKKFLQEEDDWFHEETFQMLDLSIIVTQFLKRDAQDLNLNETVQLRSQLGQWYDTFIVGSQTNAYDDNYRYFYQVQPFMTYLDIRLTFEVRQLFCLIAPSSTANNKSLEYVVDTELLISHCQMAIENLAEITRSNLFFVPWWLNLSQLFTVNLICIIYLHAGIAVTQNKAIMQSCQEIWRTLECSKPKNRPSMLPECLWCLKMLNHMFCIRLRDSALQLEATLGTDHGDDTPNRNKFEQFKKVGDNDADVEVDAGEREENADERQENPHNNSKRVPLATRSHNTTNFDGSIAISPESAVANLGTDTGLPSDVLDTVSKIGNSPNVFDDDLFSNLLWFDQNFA

Sequence	PBM E-score
AATTTCCT	-0.0502
CAACCACC	0.0572
TATAGACA	-0.192
GCCTACCC	0.0606
GTCCCGAA	0.406
CCGTTCCA	0.183
CACGGAGC	0.174
CGGTGGAG	0.121
AACAATGT	-0.0925
CCTCGAAA	-0.27
CATCGGAA	0.435
GGTCCCGA	0.39
CTCGTAGA	-0.246
CGCGGCTC	0.191
CGCACCGC	-0.00306
TATCGGGA	0.361
GCGAGAAC	-0.021
CCGCGCAA	0.0559
GCCAAAGC	-0.121
CACGGATA	0.385
ATATCGGC	0.316
AGGAAACG	-0.164
TATTCGCA	-0.147
AGGTGGGG	-0.0596
CTCTGCCC	-0.215

Sequence	PBM E-score
GACCACGA	-0.259
CATCGGAC	0.259
GCCTCGCC	0.0101
AGTGCCGG	0.301
CACAGTGG	-0.0386
AGCGGAAT	0.141
AGGAGTCG	-0.142
AGGGCCCG	0.205
CGTTAGCA	-0.0245
CGCCGAAG	0.372
AACCGGAA	0.377
ACTCCAGC	-0.253
CTCGACAC	-0.144
CCTCTTTA	-0.157
TAGAGATA	-0.0379
ATGCGAGG	-0.224
ATTATCCA	-0.0958
GACGTACC	-0.0237
CAGAACGC	-0.126
CGCTCCCA	-0.0934
AGAGAACT	-0.114
TACTCGGA	0.409
AGGATGTC	-0.0723
ATTCCCGA	0.451
ATCCGAAC	0.475

Sequence	PBM E-score
AAGCGGCA	0.133
CCCTACAA	-0.218
AAGCAGCT	-0.0723
CTCAGATA	-0.00864
CTCCGAAG	0.413
ACCCGATA	0.349
AGTTCCTA	0.00074
ACATAGAG	-0.166
AGATTCCG	0.389
GAGTAATC	-0.0725
GGAATCAC	0.244
GCGGTAAA	0.188
GCTACCCC	-0.0436
AATACAGT	-0.194
CCCTTCGC	-0.135
CGGAATTC	0.322
ACCTTCCT	-0.342
AGCTAAGA	-0.055
AGGCTAAA	-0.163
AGCTCATA	-0.0221
CGAGCCGC	0.328
ACCGAGCA	0.374
ATAATCAT	-0.0964
AAGACTCC	-0.0274
CCTCGAAC	-0.249

Sequence	PBM E-score
AAGGATAC	-0.152
AGCCGGAT	0.396
GACTCGGA	0.451
AGGAATTA	0.0103
GTACCGAA	0.358
GCGAGCGC	-0.103
GTACTGTA	-0.171
ATTTCCCA	-0.0128
ACCCGGAA	0.433
CGTTGAGC	-0.0224
AGAATGGC	-0.0824
ATAGCAAT	-0.185
AACTCGGC	0.364
CTTCCGGA	0.396
AGGGTATA	-0.029
CGCTTCCC	0.188
CCGGCACA	0.307
AATTCGAA	-0.191
CGGTCCGA	0.449
GGTCTAAC	0.0261
ATGATCCC	0.157
CTAGATAC	0.0146
CGGAAGTC	0.414
GCCGAACC	0.395
GCGAGGGA	-0.129

Sequence	PBM E-score
ACGAAGAA	-0.0766
GAGTCCCA	0.116
GCATCGGA	0.359
CCCTTGAG	-0.134
CTTCCCGC	0.2
ACGCTCAT	-0.276
CTTCGGAA	0.485
CGATCCGA	0.475
CCGAAAAG	0.384
CAACTACG	-0.0502
GTTCGGTA	0.425
ATTAGCCC	-0.0135
GATCCGCA	0.316
CCGGAACG	0.424
CGCCGATC	0.241
ACTCGGTG	0.124
GATTAGCA	-0.177
CTCTCGGA	0.452
AGCTCGAC	-0.0952
AGCAGTAC	0.0047
ATAAGCGA	0.0555
ATCGGAGA	0.272
TCTTCCAA	-0.0347
CGACCCTA	0.0884
CTACGAAG	-0.247

Sequence	PBM E-score
GTATCCGA	0.487
ACAAACCC	0.0864
GCCCGAGC	0.316
AGCCCGAC	0.0817
ACGAGTAC	-0.106
ATTCGGCC	0.271
ACCTCGAA	-0.105
CTAACCGC	0.0169
TATGCCCA	-0.104
ATCTCGGA	0.461
AGGATAGC	0.206
TGCCGAAA	0.444
TACCGAAA	0.385
CCCGAAAG	0.393
CCGAACAC	0.372
GGCACACC	0.0691
GGACATAC	0.0378
AGGCCCGA	0.233
GCCTTCAA	-0.13
AGTTTGGG	-0.172
AGCCGGCT	0.238
CTTCGGTC	0.234
AGGCTCGG	0.432
CCTTCCGC	0.306
TCCGACGA	0.386

Sequence	PBM E-score
CTCCGGTA	0.254
TAGCGACA	-0.154
ATTTCCGC	0.307
CCAACTTC	-0.0561
AAGCAAAC	-0.0582
ACCGGAGA	0.187
CACGGACC	0.114
CTTCCGAA	0.479
CCGACCCC	0.214
CGACTCAC	0.0516
ATCCTGCG	-0.117
ACAGCCAA	-0.135
AGCCAAGA	-0.22
CCGAATCC	0.427
AGTTCCAG	-0.136
GCCGGAGA	0.192
ATCAAGGC	-0.111
CGGATAAC	0.452
AGAAAGGG	-0.138
ACTGACCT	-0.2
TAACTTCA	-0.143
CCGAAGAG	0.417
